The results in this text go back to PubChem BioAssay AID540333 (Southern Research Specialized Biocontainment Screening …, 2011).

Each structure is given as a SMILES string. About 320 (3.2%) of roughly 10,000 compounds were called active. Many of the other results were omitted from the sample, so actives are more common in it than they were. Values without a mark were called inactive. No stated cut-off is given here; in the data, active means CPE inhibition mostly above about 9.1% (no sharp cut-off); inactive means mostly below about 7.2%.

The nature of the experiment: Dengue virus cytopathic effect inhibitors, cell-based, CPE readout, HTS (AID 540333). The settings on record: Dengue virus CPE inhibition in host cells, at 20 µM; active compounds read high. (Protection from cytopathic effect is a common read-out in antiviral testing.)
`Cc1cc(C)cc(NC(=O)C(c2ccccc2)N2CCCC2)c1` (stereo not given): the CPE inhibition is 0.92%.
Turning to `O=C(CON=C1c2ccccc2-c2ccccc21)NC12CC3CC(CC(C3)C1)C2`, the CPE inhibition is 6.95%.
For the compound `Cc1ccc(-n2c(SCC(=O)N3CC(=O)Nc4ccccc43)nc3ccccc3c2=O)cc1`, the CPE inhibition is 2.37%.
Regarding `O=C(NC(=S)Nc1ccccn1)c1ccco1`, the CPE inhibition is 1.33%.
For the compound `Cc1ccc(-n2nc(C)c(C3(O)C(=O)N(C(C)C)c4ccccc43)c2N)cc1` (stereo not given), the CPE inhibition result is “inactive”.
For the compound `Cc1cc(C)nc(N/N=C/C2=C(N3CCOCC3)C(=C\c3ccc(Cl)cc3)/CC2)n1`, the CPE inhibition is 15.6% (active).
As to `CC(CCc1ccccc1)NC(=O)Cc1ccccc1` (stereo not given), the CPE inhibition entry is “inactive”.
Regarding `Cc1cccc(/C(N)=N/OC(=O)c2ccc3c(c2)OCO3)c1`, the CPE inhibition was 0.195%.
As for `COc1ccc(-c2nc3ccccn3c2/N=C/c2ccc(OC)c(OC)c2)cc1O`, the CPE inhibition is 0.31%.
Consider `COCCNC(=S)N1CCc2cc(OC)c(OC)cc2C1COc1ccc(C(C)C)cc1` (stereo not given), for which the CPE inhibition was 15.5% (active).
With `S=C(Nc1ccc(Oc2ccccc2)cc1)NC1CCCC1`, the CPE inhibition was 0.255%.
The value for `O=S(=O)(c1ccccc1)N1CCN(C(=S)Nc2ccc(F)cc2)CC1` was 1.81%; that for `COc1ccc(/C=C/c2nnc(NC(=O)CSc3ccc(Cl)cc3)s2)cc1` was 12.2% (active).
For `CCOc1ccc(NS(=O)(=O)c2cc(NC(=O)CCS(=O)(=O)c3ccc(C)cc3)ccc2OC)cc1`, the CPE inhibition is 0.21%.
The value for `O=C(N/N=C/c1ccccn1)C12CC3CC(CC(C3)C1)C2` was “inactive”.
In the case of `Cc1ccc(Nc2nnc(SC(C)C(=O)Nc3c(C)n(C)n(-c4ccccc4)c3=O)s2)cc1` (stereo not given), the CPE inhibition entry was “inactive”.
Consider `COc1ccccc1CNC(=O)C(Cc1c[nH]c2ccccc12)NC(=O)OCc1ccccc1` (stereo not given), for which the CPE inhibition was 6.32%.
On to `CC(Sc1nnc(NC2CCCCC2)s1)C(=O)Nc1ccc2c(c1)C(=O)c1ccccc1C2=O` (stereo not given), for which the CPE inhibition was 11.9% (active).
With `Cn1cc(C(=O)N2CCc3ccccc32)cn1` the entry was “inactive”; with `Cc1nc2ccc(C(=O)O)cc2nc1C`, 0.025%; with `O=C(O)CSC(=S)N1CCCCC1`, 0.795%.
With `COc1ccc(CCNC(=O)COC(=O)C2CCCCC2)cc1` the figure was 0.035%.
Regarding `CCC(=O)c1ccc(-c2ccccc2)cc1`, the CPE inhibition result is “inactive”.
As for `COc1ccc(C(=O)n2cc(C(=O)c3cc(C)ccc3O)cn2)cc1`, the CPE inhibition result was “inactive”.
With `COc1cc(C(=O)NCC(c2cccs2)N(C)C)cc(Cl)c1OC(C)C` (stereo not given) the figure was 0.015%.
